Consider 17 molecules from PubChem BioAssay (EPA / NIEHS).

Test [1] addresses sheep Cyclooxygenase-2 (Cox2), PTGS2 (gene 443460) (UniProt P79208). Briefly: NVS_ENZ_oCOX2: NovaScreen (NVS) Enzymatic Assay for sheep Cyclooxygenase-2 (Cox2) (AID 2283231). A digest of the protocol:
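Compounds were first run at 25 uM in duplicate against tissue-extracted ovine COX-2; those passing a preset inhibition threshold went to singleton concentration-response testing with a 50 uM maximum. Read-out: absorbance at 0.66 hour.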

Test [2] deals with Adenosine receptor A1 (Bos taurus) (UniProt P28190). The experiment in a line: NVS_GPCR_bAdoR_NonSelective: NovaScreen (NVS) G Protein-Coupled Receptor Assay for bovine Adenosine Receptor (AdoR), Non-selective Binding (AID 2283244). A digest of the protocol:
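Cell-free binding with membranes from bovine striatum: radioligand displaced by test chemical, read after 1 h by filtration and scintillation. Single-point 25 uM duplicate primary, 50 uM top concentration in follow-up curves, DMSO baseline.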

Test [3] concerns the target human Vascular Endothelial Growth Factor Receptor 2 (VEGFR2), KDR (gene 3791) (UniProt P35968). The experiment in a line: NVS_ENZ_hVEGFR2: NovaScreen (NVS) Enzymatic Assay for human Vascular Endothelial Growth Factor Receptor 2 (VEGFR2) (AID 2283230). The gist of the method:
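Cell-free recombinant VEGFR2 kinase, fluorescent substrate with electrophoretic mobility-shift separation; read 1 h after dosing. Screened at 25 uM in duplicate, hits to concentration-response up to 50 uM; loss-of-signal versus DMSO.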

Test [4] concerns the target rat Monoamine Oxidase, MAO-B, Peripheral (MAOBP), Maob (gene 25750) (UniProt P19643). The experiment in a line: NVS_ENZ_rMAOBP: NovaScreen (NVS) Enzymatic Assay for rat Monoamine Oxidase, MAO-B, Peripheral (MAOBP) (AID 2283242).
Test [5] has as its target guinea pig Opioid, Kappa 1 Receptor (OpiateK), OPRK1 (gene 100135587) (UniProt P41144). Briefly: NVS_GPCR_gOpiateK: NovaScreen (NVS) G Protein-Coupled Receptor Assay for guinea pig Opioid, Kappa 1 Receptor (OpiateK) (AID 2283252).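 Also: active means reduced radioligand binding relative to DMSO.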 A digest of the protocol: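 Cell-free tissue prep: guinea pig cerebellar membranes, radioligand displacement, 2 h incubation. Readout: filtration plus scintillation counting. Primary single-point 25 uM duplicate; actives retested in concentration series; DMSO negative control.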

For test [6], the target named is rat Catechol-O-Methyl Transferase (COMT), Comt (gene 24267) (UniProt P22734). Briefly: NVS_ENZ_rCOMT: NovaScreen (NVS) Enzymatic Assay for rat Catechol-O-Methyl Transferase (COMT) (AID 2283235). The gist of the method:
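Rat dorsal striatum extract served as COMT source; product quantified by HPLC/spectrophotometry, read at 0 h after dosing. Primary single-concentration screen at 25 uM, followed by concentration series to a 50 uM maximum.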

In test [7] the test system is rat Monoamine Oxidase, MAO-A, Central (MAOAC), gene 29253. Briefly: NVS_ENZ_rMAOAC: NovaScreen (NVS) Enzymatic Assay for rat Monoamine Oxidase, MAO-A, Central (MAOAC) (AID 2283243).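 Also: potency refers to inhibition seen as signal drop below DMSO baseline.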 The gist of the method:
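Lysate-based radiometric enzyme assay using rat brain tissue; 1.5 h treatment; 25 uM single-point duplicate screen, concentration-response follow-up; loss of signal versus DMSO.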

A short description of test [8]: NVS_GPCR_bNPY_NonSelective: NovaScreen (NVS) G Protein-Coupled Receptor Assay for bovine Neuropeptide Y (NPY) Receptor, Non-selective Binding (AID 2283245). The gist of the method:
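Displacement of radioligand from bovine hippocampal membrane receptors, read by filtration and scintillation counting after 1 hour. Concentration-response to a top of 50 uM followed a 25 uM duplicate primary screen. Loss of signal versus DMSO.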

The target in test [9] is human Serotonin, 5-Hydroxytryptamine Receptor 2A (5HT2A), HTR2A (gene 3356) (UniProt P28223). Briefly: NVS_GPCR_h5HT2A: NovaScreen (NVS) G Protein-Coupled Receptor Assay for human Serotonin, 5-Hydroxytryptamine Receptor 2A (5HT2A) (AID 2283249). A digest of the protocol:
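Radioligand displacement on human cortex tissue extract, counted by filtration and scintillation 1.5 h post-dosing. Initial single-concentration screen at 25 uM in duplicate, concentration series in follow-up; DMSO as baseline.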

Test [10] relates to guinea pig Muscarinic, Peripheral (Mperiperal) Receptor, Non-selective Binding, gene 100379235. Briefly: NVS_GPCR_gMPeripheral_NonSelective: NovaScreen (NVS) G Protein-Coupled Receptor Assay for guinea pig Muscarinic, Peripheral (Mperiperal) Receptor, Non-selective Binding (AID 2283250). The gist of the method:
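Screened in duplicate at 25 uM, hits retested in concentration series to 50 uM max, using bladder membrane radioligand displacement from guinea pig. Filtration and scintillation counting 1 h post-dose, fitted relative to DMSO.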

Test [11] deals with human Serotonin, 5-Hydroxytryptamine Receptor 5A (5HT5A), HTR5A (gene 3361) (UniProt P47898). Briefly: NVS_GPCR_h5HT5A: NovaScreen (NVS) G Protein-Coupled Receptor Assay for human Serotonin, 5-Hydroxytryptamine Receptor 5A (5HT5A) (AID 2283251). The gist of the method:
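Membranes from HEK293 cells, radioligand binding read by filtration and scintillation after 1 h. Single-concentration duplicate testing at 25 uM, then concentration-response for actives; positive-direction fitting relative to DMSO.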

In test [12] the test system is guinea pig Leukotriene B4 Receptor (LTB4), gene 100379538. Briefly: NVS_GPCR_gLTB4: NovaScreen (NVS) G Protein-Coupled Receptor Assay for guinea pig Leukotriene B4 Receptor (LTB4) (AID 2283247). A digest of the protocol:
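Membranes from guinea pig spleen incubated 2 h with radioligand and compound; bound counts measured by filtration and scintillation. Screened first at 25 uM in duplicate, then actives titrated to a 50 uM top concentration relative to DMSO.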

Test [13] has as its target guinea pig Leukotriene D4 Receptor (LTD4), CYSLTR1 (gene 100135514) (UniProt Q2NNR5). The experiment in a line: NVS_GPCR_gLTD4: NovaScreen (NVS) G Protein-Coupled Receptor Assay for guinea pig Leukotriene D4 Receptor (LTD4) (AID 2283248). The gist of the method:
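Guinea pig lung membrane preparation; bound radioligand measured by filter scintillation after 1 h, loss of signal versus DMSO marking displacement. Compounds tested at 25 uM in duplicate, hits retested to max 50 uM.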

Test [14] has as its system bovine Angiotensin II Receptor Type 2 (AT2), gene 407157. Briefly: NVS_GPCR_bAT2: NovaScreen (NVS) G Protein-Coupled Receptor Assay for bovine Angiotensin II Receptor Type 2 (AT2) (AID 2283240). A digest of the protocol:
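Radioligand displacement on bovine cerebellar membranes, 1 hour incubation, filter-based scintillation counting; loss of signal vs DMSO. Duplicate single-point screen at 25 uM, then concentration-response to 50 uM maximum.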

The test system of test [15] is rat Monoamine Oxidase, MAO-A, Peripheral (MAOAP), gene 29253. The experiment in a line: NVS_ENZ_rMAOAP: NovaScreen (NVS) Enzymatic Assay for rat Monoamine Oxidase, MAO-A, Peripheral (MAOAP) (AID 2283237). The gist of the method:
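Scintillation counting tracked MAO-A activity in a cell-free rat liver mitochondrial membrane prep, read 1.17 hours after compound addition. Single-point duplicate testing at 25 uM preceded concentration-response follow-up; activity was fitted relative to DMSO.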

Test [16] deals with rat Monoamine Oxidase, MAO-B, Central (MAOBC), Maob (gene 25750) (UniProt P19643). The experiment in a line: NVS_ENZ_rMAOBC: NovaScreen (NVS) Enzymatic Assay for rat Monoamine Oxidase, MAO-B, Central (MAOBC) (AID 2283238). A digest of the protocol:
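Cell-free radiometric assay, rat brain lysate. Read-out: scintillation counts, 1.17 h post-dosing. Screen 25 uM in duplicate; actives (e.g. ≥30% inhibition) then singleton concentration-response, max 50 uM. Activity loss fitted relative to DMSO.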

Test [17] concerns the target rat Acetylcholinesterase (AChE), Ache (gene 83817) (UniProt P37136). Briefly: NVS_ENZ_rAChE: NovaScreen (NVS) Enzymatic Assay for rat Acetylcholinesterase (AChE) (AID 2283233). A digest of the protocol:
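Compounds first screened at 25 uM in duplicate, then those passing threshold tested in concentration series up to 50 uM, against AChE from rat brain membranes. Enzyme activity read by absorbance at 0.33 h; inhibition scored versus DMSO.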

The target of test [18] is rat Adenylate Cyclase, Forskolin Stimulated, Adcy5 (gene 64532) (UniProt Q04400). Briefly: NVS_ENZ_rACFSKBinding: NovaScreen (NVS) Enzymatic Assay for rat Adenylate Cyclase, Forskolin Stimulated (AID 2283232). The gist of the method:
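Chemicals were first tested at 25 uM in duplicate, then hits run as concentration series with top concentration 50 uM. Enzyme source was rat forebrain membranes; radiometric filter read-out after 1 h, referenced to DMSO.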

One may read the AC50 as the concentration at which the activity in the assay is half-maximal.

Results filed as inconclusive are left out. Activity calls are given as the source filed them. The calls were made as follows: active = hit-call score of the fitted dose curve at least 0.9, where 1 is the maximum; inconclusive = response in the unintended direction; inactive = score below 0.9.

Chain of rat Monoamine Oxidase, MAO-B, Peripheral (MAOBP), Maob (gene 25750) (P19643 whole entry, looked up): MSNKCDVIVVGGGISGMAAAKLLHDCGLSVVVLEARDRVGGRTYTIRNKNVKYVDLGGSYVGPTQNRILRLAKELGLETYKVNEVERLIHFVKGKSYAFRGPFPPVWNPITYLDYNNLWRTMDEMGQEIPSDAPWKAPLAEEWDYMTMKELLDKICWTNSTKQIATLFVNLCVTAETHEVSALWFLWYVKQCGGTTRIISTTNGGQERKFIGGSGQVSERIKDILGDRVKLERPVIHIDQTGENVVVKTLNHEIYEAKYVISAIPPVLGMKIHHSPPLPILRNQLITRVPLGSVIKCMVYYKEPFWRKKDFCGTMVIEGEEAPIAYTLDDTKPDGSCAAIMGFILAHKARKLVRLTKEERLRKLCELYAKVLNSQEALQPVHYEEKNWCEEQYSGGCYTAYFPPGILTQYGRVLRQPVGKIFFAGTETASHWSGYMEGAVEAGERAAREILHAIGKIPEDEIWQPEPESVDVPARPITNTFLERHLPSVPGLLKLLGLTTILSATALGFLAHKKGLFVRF
Chain of rat Monoamine Oxidase, MAO-B, Central (MAOBC), Maob (gene 25750) (P19643 whole entry, looked up): as above
Chain of human Serotonin, 5-Hydroxytryptamine Receptor 5A (5HT5A), HTR5A (gene 3361) (P47898 whole entry, looked up): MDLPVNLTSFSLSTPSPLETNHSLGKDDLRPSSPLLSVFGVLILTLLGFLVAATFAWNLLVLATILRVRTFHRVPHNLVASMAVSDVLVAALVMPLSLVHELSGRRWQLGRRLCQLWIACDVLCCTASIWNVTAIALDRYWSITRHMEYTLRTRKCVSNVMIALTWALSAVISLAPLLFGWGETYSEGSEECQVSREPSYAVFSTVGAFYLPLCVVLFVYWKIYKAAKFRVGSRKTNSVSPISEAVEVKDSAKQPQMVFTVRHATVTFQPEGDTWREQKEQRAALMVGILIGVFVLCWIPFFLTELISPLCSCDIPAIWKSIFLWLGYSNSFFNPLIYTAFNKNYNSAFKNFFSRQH
Chain of Adenosine receptor A1 (Bos taurus) (P28190 whole entry, looked up): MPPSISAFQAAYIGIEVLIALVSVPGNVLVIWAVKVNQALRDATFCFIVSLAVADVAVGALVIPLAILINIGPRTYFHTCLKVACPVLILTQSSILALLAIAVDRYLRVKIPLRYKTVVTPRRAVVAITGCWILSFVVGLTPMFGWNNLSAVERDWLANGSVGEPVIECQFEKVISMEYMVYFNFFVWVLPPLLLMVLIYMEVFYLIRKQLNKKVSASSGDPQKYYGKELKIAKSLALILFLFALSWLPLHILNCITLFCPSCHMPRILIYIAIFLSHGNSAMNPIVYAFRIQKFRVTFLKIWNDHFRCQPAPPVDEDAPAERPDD
Chain of guinea pig Opioid, Kappa 1 Receptor (OpiateK), OPRK1 (gene 100135587) (P41144 whole entry, looked up): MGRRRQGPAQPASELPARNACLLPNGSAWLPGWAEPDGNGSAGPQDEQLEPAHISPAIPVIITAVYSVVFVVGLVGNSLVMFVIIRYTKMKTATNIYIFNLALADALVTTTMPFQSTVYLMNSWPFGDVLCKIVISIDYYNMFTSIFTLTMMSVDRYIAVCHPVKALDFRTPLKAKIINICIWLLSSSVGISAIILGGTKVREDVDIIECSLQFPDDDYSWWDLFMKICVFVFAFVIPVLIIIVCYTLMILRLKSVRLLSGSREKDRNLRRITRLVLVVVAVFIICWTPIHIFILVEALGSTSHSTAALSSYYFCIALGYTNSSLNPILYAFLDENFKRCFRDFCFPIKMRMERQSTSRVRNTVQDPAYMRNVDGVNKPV
Chain of human Vascular Endothelial Growth Factor Receptor 2 (VEGFR2), KDR (gene 3791) (P35968 whole entry, looked up): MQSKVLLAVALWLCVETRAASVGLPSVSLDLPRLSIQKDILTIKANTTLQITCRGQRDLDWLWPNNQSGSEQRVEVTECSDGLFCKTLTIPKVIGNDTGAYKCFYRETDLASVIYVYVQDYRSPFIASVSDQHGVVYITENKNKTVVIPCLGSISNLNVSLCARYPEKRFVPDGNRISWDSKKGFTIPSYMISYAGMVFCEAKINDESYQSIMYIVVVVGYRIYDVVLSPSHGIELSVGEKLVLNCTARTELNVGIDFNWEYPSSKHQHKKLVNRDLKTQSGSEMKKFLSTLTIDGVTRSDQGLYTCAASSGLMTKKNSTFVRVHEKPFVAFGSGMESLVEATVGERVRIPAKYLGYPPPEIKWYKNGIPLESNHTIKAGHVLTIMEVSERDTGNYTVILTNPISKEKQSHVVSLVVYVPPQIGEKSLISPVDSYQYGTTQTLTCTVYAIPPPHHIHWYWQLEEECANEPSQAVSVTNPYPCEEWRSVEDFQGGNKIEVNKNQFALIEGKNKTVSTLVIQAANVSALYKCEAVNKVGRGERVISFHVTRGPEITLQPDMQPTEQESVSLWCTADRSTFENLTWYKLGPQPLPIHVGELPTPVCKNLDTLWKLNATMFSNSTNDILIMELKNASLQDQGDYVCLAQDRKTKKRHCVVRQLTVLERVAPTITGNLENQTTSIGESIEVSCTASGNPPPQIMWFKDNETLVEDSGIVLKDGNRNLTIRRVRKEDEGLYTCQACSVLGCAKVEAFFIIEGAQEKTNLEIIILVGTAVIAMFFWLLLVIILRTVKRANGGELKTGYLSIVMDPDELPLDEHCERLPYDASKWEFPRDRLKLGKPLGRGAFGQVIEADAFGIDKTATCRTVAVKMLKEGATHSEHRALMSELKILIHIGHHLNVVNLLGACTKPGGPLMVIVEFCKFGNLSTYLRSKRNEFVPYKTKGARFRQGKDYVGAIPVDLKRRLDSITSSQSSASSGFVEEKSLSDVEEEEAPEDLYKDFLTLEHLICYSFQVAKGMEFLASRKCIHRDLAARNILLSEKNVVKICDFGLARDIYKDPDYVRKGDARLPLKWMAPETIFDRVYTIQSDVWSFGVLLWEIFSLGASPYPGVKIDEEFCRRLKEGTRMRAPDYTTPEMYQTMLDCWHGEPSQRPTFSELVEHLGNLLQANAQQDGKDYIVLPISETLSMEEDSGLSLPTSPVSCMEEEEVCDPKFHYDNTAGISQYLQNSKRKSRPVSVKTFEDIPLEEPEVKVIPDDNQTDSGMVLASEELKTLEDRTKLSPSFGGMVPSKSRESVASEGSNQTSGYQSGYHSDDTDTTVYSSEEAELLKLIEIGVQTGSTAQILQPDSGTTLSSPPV
Chain of rat Catechol-O-Methyl Transferase (COMT), Comt (gene 24267) (P22734 whole entry, looked up): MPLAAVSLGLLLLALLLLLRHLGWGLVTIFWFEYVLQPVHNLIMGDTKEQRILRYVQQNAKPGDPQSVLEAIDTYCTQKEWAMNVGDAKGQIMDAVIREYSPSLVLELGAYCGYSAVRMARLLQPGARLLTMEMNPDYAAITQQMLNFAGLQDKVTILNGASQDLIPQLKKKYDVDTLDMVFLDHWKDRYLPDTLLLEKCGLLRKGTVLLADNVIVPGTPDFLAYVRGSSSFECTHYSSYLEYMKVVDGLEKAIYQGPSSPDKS
Chain of sheep Cyclooxygenase-2 (Cox2), PTGS2 (gene 443460) (P79208 whole entry, looked up): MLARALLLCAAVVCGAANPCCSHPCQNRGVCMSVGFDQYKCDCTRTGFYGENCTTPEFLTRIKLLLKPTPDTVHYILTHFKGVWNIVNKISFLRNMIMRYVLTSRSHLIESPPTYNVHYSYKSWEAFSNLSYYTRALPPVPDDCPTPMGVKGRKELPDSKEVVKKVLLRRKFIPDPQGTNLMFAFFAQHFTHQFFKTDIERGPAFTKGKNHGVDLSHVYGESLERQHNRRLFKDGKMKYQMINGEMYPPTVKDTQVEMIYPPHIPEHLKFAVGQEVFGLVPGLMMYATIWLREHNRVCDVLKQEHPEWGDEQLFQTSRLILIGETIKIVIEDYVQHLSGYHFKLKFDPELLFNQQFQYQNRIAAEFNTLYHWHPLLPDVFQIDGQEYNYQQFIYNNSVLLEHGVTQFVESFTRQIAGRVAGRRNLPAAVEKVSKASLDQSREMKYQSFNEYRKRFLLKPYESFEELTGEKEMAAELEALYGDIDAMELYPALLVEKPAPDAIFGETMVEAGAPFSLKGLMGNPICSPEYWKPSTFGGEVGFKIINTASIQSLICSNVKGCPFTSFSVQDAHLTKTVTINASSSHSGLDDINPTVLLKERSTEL
Chain of rat Acetylcholinesterase (AChE), Ache (gene 83817) (P37136 whole entry, looked up): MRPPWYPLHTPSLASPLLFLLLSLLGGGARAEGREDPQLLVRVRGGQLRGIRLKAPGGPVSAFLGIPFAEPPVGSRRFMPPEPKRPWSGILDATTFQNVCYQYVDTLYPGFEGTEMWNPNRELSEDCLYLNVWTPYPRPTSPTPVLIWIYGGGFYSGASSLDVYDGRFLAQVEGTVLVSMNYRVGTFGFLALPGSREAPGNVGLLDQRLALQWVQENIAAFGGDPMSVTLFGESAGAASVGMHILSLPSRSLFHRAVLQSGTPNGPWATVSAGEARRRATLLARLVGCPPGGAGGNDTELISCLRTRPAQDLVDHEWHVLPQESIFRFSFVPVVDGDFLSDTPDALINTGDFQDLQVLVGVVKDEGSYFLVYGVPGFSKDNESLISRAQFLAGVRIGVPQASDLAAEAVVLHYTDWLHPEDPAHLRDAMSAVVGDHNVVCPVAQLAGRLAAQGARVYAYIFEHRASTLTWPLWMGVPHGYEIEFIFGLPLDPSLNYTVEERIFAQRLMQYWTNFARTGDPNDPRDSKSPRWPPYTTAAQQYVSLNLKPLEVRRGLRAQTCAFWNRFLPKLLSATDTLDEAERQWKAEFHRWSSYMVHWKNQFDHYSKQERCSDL

Consider `Clc1ccc(Cl)cc1`, for which the AC50 in [1] is 15.8 µM (active). Further, the outcome in test [2] was inactive.

For `CC1=C2C[C@H]3[C@@H](CC=C4C[C@@H](O)CC[C@@]43C)[C@@H]2CC[C@]12O[C@@H]1C[C@H](C)CN[C@H]1[C@H]2C`, the call in test [3] and in [4] was inactive. Besides, the AC50 in test [5] was 1.33 µM (active).

As for `CCC(C)(CC)c1cc(NC(=O)c2c(OC)cccc2OC)on1`, the molecule was called inactive in [6].

Consider `CCCCCCCCCC[N+](C)(C)CCCCCCCCCC`, for which the AC50 is 26 µM (active) in test [3]; 34 µM (active) in test [7]; 22.5 µM (active) in test [8]; 5 µM (active) in [9]; 25 µM (active) in test [10]; 9.63 µM (active) in [11].

For the molecule `Cc1ccccc1O`, the molecule was called inactive in test [2].

Turning to `O=C(O)C(F)(F)C(F)(F)C(F)(F)C(F)(F)C(F)(F)C(F)(F)C(F)(F)C(F)(F)F`, the AC50 in test [12] is 25 µM (active); in test [11], 17.7 µM (active). The outcome in test [13] was inactive.

Regarding `CCC(C)c1cc([N+](=O)[O-])cc([N+](=O)[O-])c1O` (stereo unspecified), the call in test [3] and in test [12] was inactive. Besides, in [6], the concentration at half-maximal activity (AC50) was 1.1 µM (active).

Take `CCNc1nc(NC(C)C)nc(SC)n1`: the result in test [14] was inactive. The half-maximal activity concentration (AC50) in [2] is 13.4 µM (active).

For the molecule `Cc1cc(O)ccc1Cl`, the half-maximal activity concentration (AC50) in [15] was 19.1 µM (active); in test [16], 13.6 µM (active); in test [4], 25 µM (active); in test [7] it was 18.5 µM (active).

Regarding `Oc1ccc(Cl)cc1Cl`, the AC50 in test [16] is 7.6 µM (active). Moreover, the result in test [7] was inactive.

With `CCOCCOC(C)=O`, the outcome in [16] was inactive.

Regarding `O=S(=O)(O)C(F)(F)C(F)(F)C(F)(F)C(F)(F)F`, the concentration at half-maximal activity (AC50) in [12] is 12.2 µM (active).

Regarding `Cc1ccc(O)c(C)c1`, in [1], the half-maximal activity concentration (AC50) is 18.4 µM (active).

Turning to `C[C@]12CCC(=O)C=C1CC[C@@H]1[C@@H]2CC[C@]2(C)C(=O)CC[C@@H]12`, the AC50 in test [17] was 24.4 µM (active). For the same molecule, the molecule was classed as inactive in test [5].

On to `Cc1ccccc1CO[C@@H]1C[C@@]2(C(C)C)CC[C@]1(C)O2`, for which, in test [6], the outcome was inactive.

Turning to `CC(C)(c1ccccc1)c1ccc(O)cc1`, the molecule was classed as inactive in [3], in [18], in [16] and in test [4]. The half-maximal activity concentration (AC50) in test [12] was 7.09 µM (active); in [11], 25 µM (active).

As for `O=C(N[C@H]1CN2CCC1CC2)c1cc2ccoc2cn1`, the molecule was called inactive in test [10] and in test [5].
